According to PubChem BioAssay (NCATS):
Values joined by “and” are separate entries in the source; they are usually repeats but may differ in a detail not shown here. Identical values can stand only once. Inconclusive results are not listed. Active and inactive are the calls of the source. Unless noted, the call rests on the fitted dose curve; in most records, active means well fitted activation curve with a large enough effect; inconclusive means small, poorly fitted or top-dose-only effect; inactive means flat fitted curve, though single readings scatter.

assay: qHTS assay to identify small molecules that stimulate interleukin-8 (IL-8) secretion (AID 651758; active means well fitted activation curve with a large enough effect in the signal ratio; the % refers to the signal ratio; further: 0% is about no effect); settings: HTRF ratio (665/615); series mostly up to 92.2 µM; activation: at the top concentration
Outline: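 THP-1, 2000 cells/well; cpd 16 h, 37 C; add cryptate + XL665 anti-IL-8 Abs; RT 1-3 h; TR-FRET read.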

Row | SMILES | activation
1 | C[C@]12CCC(=O)C=C1CC[C@@H]1[C@@H]2CC[C@@]2(C)[C@H]1CC[C@]2(C)O | 9.46% (inactive)
2 | C[C@]1(O)CC[C@H]2[C@@H]3CCC4=CC(=O)CC[C@]4(C)[C@@]3(F)[C@@H](O)C[C@@]21C | 23.4% (inactive)
3 | COC(=O)C(c1ccccc1)C1CCCCN1 (stereo not drawn) | -17.9% (inactive)
4 | Nc1ccccc1 | -2.62% (inactive)
5 | COP(=S)(OC)Oc1ccc(SC)c(C)c1 | 13.6% (inactive)

assay: qHTS assay for environmental chemicals that activate the Aryl hydrocarbon Receptor (AhR) signaling pathway (AID 651777); settings: 1A2-DRE human hepatoma cells, luciferase, 24 h; hits give high values; further: % of control where 0% means no effect; nearly all actives have a fitted effect of over 15% in size
Outline: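 Stable CYP1A2 promoter/DRE-luciferase human hepatoma line treated 24 hr; One-Glo luminescence, 30 min RT.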

Row | SMILES | activation
6 | CC(C)NC(C)C | -1.71% (inactive)
7 | NCCc1ccc(O)cc1 | -0.313% (inactive)
8 | CC(C)c1cccc(C(C)C)c1O | 0.116% (inactive)
9 | Nc1ccccc1C(=O)O | 3.23% (inactive)
10 | CCC(C)(C)c1ccc(O)cc1 | 0.262% (inactive) and -0.822% (inactive)
11 | C[C@]12CCC(=O)C=C1CC[C@@H]1[C@@H]2CC[C@]2(C)C(=O)CC[C@@H]12 | 2.9% (inactive) and -2.01% (inactive)
12 | O=C1c2ccccc2C(=O)C1C(=O)C(c1ccccc1)c1ccccc1 | 5.81% (inactive)
13 | O=C(O)CCCc1ccc(N(CCCl)CCCl)cc1 | -0.459% (inactive) and 0.835% (inactive)
14 | Nc1nc(N)nc(NC2CC2)n1 | 0.42% (inactive)
15 | CC1(C)C(C=C(Cl)Cl)C1C(=O)OC(C#N)c1cccc(Oc2ccccc2)c1 (stereo not drawn) | 3.99% (inactive)
16 | COP(=S)(OC)SCN1C(=O)c2ccccc2C1=O | -1.4% (inactive)
17 | C[C@]12CCC(=O)C=C1CC[C@@H]1[C@@H]2CC[C@@]2(C)[C@H]1CC[C@]2(C)O | -0.473% (inactive)
18 | CN1C[C@H](C(=O)N[C@]2(C)O[C@@]3(O)[C@@H]4CCCN4C(=O)[C@H](Cc4ccccc4)N3C2=O)C=C2c3cccc4[nH]cc(c34)C[C@H]21 | 6.16% (inactive) and 6.48% (inactive)
19 | Oc1ccc(Cl)cc1 | 0.502% (inactive)
20 | CCCC(C)(COC(N)=O)COC(N)=O | 1.18% (inactive) and -0.314% (inactive)
21 | O=P1(N(CCCl)CCCl)NCCCO1 (stereo not drawn) | 0.318% (inactive) and -1.16% (inactive)
22 | C[C@]1(O)CC[C@H]2[C@@H]3CCC4=CC(=O)CC[C@]4(C)[C@@]3(F)[C@@H](O)C[C@@]21C | 0.165% (inactive)
23 | CC(C)(C)c1ccc(O)cc1 | 0.343% (inactive)
24 | COC(=O)C(c1ccccc1)C1CCCCN1 (stereo not drawn) | 0.112% (inactive) and -0.732% (inactive)
25 | COP(=S)(OC)Oc1cc(Cl)c(Cl)cc1Cl | 2.9% (inactive)
26 | Clc1ccc(C(c2ccc(Cl)cc2)C(Cl)(Cl)Cl)cc1 | 0.0892% (inactive) and -0.298% (inactive)
27 | O=C1c2ccccc2C(=O)c2ccccc21 | 2.59% (inactive)
28 | CCOC(=O)CC(SP(=S)(OC)OC)C(=O)OCC (stereo not drawn) | 1.62% (inactive) and 10.4% (inactive) and -0.452% (inactive)
